From PubChem BioAssay AID488911 (Broad Institute, 2010)
Measured potencies and affinities stand elsewhere. Activity calls are given as the source filed them.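 Rule for the calls: active = falling signal whose fitted half-effect dose is at or below ten times the top valid dose; inconclusive = flat fit showing a moderate drop, or a poor fit; inactive = the rest.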

Assay: mammalian cell toxicity in NIH-3T3 fibroblasts, dose response, cytotoxicity control for antifungal resistance reversal project, Alamar Blue, dry powder, set 2 (AID 488911)
Details: NIH-3T3 viability with fluconazole, 48 h; series mostly up to 26 µM; activity change, negative = toxicity: at the top concentration

| Structure (SMILES) | activity change, negative = toxicity |
| --- | --- |
| O=C(c1ccccc1Cl)N1CCN(c2ccnc3cc(Cl)ccc23)CC1 | -4.7% (inactive) |
| Cc1cc(N2CCN(C(=O)c3ccc(Cl)cc3)CC2)c2ccccc2n1 | 10.1% (inactive) |
| O=C(C1CCCC1)N1CCN(c2ccnc3cc(Cl)ccc23)CC1 | 13.4% (inactive) |
| O=C(c1ccc(Cl)nc1)N1CCN(c2ccnc3cc(Cl)ccc23)CC1 | 7.22% (inactive) |
| CCCC(=O)N1CCN(c2ccnc3cc(Cl)ccc23)CC1 | 14.2% (inactive) |
| COc1cccc2c(N3CCN(C(=O)c4ccc(Cl)cc4)CC3)cc(C)nc12 | 0.326% (inactive) |
| O=C(c1ccc(Cl)cc1)N1CCN(c2ncnc3ccccc23)CC1 | 11.1% (inactive) |
| O=C(Nc1ccc(Cl)cc1)N1CCN(c2ccnc3cc(Cl)ccc23)CC1 | 25% (inactive) |
| Clc1ccc2c(N3CCNCC3)ccnc2c1 | 2.01% (inactive) |
| COCCC(=O)N1CCN(c2ccnc3cc(Cl)ccc23)CC1 | -4.31% (inactive) |
| O=C(c1cccc(Cl)c1)N1CCN(c2ccnc3cc(Cl)ccc23)CC1 | 8.83% (inactive) |
| CC(C)C(=O)N1CCN(c2ccnc3cc(Cl)ccc23)CC1 | 14.8% (inactive) |
| O=C(c1ccc(Cl)cc1)N1CCN(c2ncnc3nc[nH]c23)CC1 | 8.74% (inactive) |
| CC1CN(c2ccnc3cc(Cl)ccc23)CCN1C(=O)c1ccc(Cl)cc1 (stereo unspecified) | 13.2% (inactive) |
| O=C(c1ccc(Cl)cc1)C1CCN(c2ccnc3cc(Cl)ccc23)CC1 | 18.4% (inactive) |
| O=C(c1ccc(Cl)cc1)N1CCNCC1 | 0.514% (inactive) |

| Structure (SMILES) | activity change, negative = toxicity |
| --- | --- |
| O=C(c1ccc(Cl)cn1)N1CCN(c2ccnc3cc(Cl)ccc23)CC1 | 7.91% (inactive) |
| O=C(c1ccc(Cl)cc1)N1CCN(c2ccnc3ccc(Cl)cc23)CC1 | 14.3% (inactive) |
| O=C(C1CCC1)N1CCN(c2ccnc3cc(Cl)ccc23)CC1 | 10.2% (inactive) |
| O=C(c1ccc(Cl)cc1)N1CCN(c2ccccn2)CC1 | 5.23% (inactive) |
| Cc1cc(N2CCN(C(=O)c3ccc(Cl)cc3)CC2)c2ccc(F)cc2n1 | 10.8% (inactive) |
| COc1ccc(C(=O)N2CCN(c3ccnc4cc(Cl)ccc34)CC2)cc1 | 4.75% (inactive) |
| N#Cc1ccc(N2CCN(C(=O)c3ccc(Cl)cc3)CC2)nc1 | -7.19% (inactive) |
| O=C(c1ccc(Cl)cc1)N1CCN(c2ccncc2)CC1 | -9.7% (inactive) |
| COc1ccc2c(N3CCN(C(=O)c4ccc(Cl)cc4)CC3)ccnc2c1 | 7.43% (inactive) |
| O=C(c1ccc(F)cc1)N1CCN(c2ccnc3cc(Cl)ccc23)CC1 | 1.73% (inactive) |
| O=C(C1CCCCC1)N1CCN(c2ccnc3cc(Cl)ccc23)CC1 | 4.88% (inactive) |
| O=C(c1ccc(Cl)cc1)N1CCN(c2ccnc3ccccc23)CC1 | 2.54% (inactive) |
| O=C(c1ccc(Cl)cc1)N1CCCN(c2ccnc3cc(Cl)ccc23)CC1 | 6.05% (inactive) |
| CC(C)CC(=O)N1CCN(c2ccnc3cc(Cl)ccc23)CC1 | 6.43% (inactive) |
| O=C(c1ccc(Cl)cc1)N1CCN(c2ccnc3cc(Cl)ccc23)CC1 | 3.6% (inactive) |
